The source holds several records for some structures; these can differ, active in one and inactive in another. Activity calls are given as the source filed them. Rule for the calls: active = hit-call score of the fitted dose curve at least 0.9, where 1 is the maximum; inactive = score below 0.9.
These compounds were tested on Protein phosphatase 2A (PPP2R4), PTPA (gene 5524) (assay: LTEA_HepaRG_PPP2R4: Life Technologies and Expression Analysis (LTEA) Assay for Protein phosphatase 2A (PPP2R4) using HepaRG (AID 2283522)). Conditions: mRNA level, 48 h; actives raise or lower the signal.
Description: LTEA_HepaRG is a cell based, multiplexed-readout assay that uses HepaRG, a human liver cell line, with measurements taken at 48 hours after chemical dosing on a 96-well plate.LTEA_HepaRG_PPP2R4 is one of 102 assay component(s) measured in the LTEA HepaRG cell culture assay. It is a marker of Cell proliferation, survival, death.Data from the assay component LTEA_HepaRG_PPP2R4 was analyzed into 1 endpoint. This assay endpoint, LTEA_HepaRG_PPP2R4, was analyzed with bidirectional fitting relative to DMSO as the negative control and baseline of activity. Using a type of inducible reporter, measures of mRNA induction for gain or loss-of-signal activity can be used to understand regulation of transcription factor activity. To generalize the intended target to other relatable targets, this assay endpoint is annotated to the phosphatase intended target family, where the subfamily is serine/threonine phosphatase.
A total of 1060 chemcials from the ToxCast library were tested in eight-point concentration-response experiments. Cell culture and cytotoxicity assays were conducted at Thermo Fisher Scientific's Custom Services facility (Madison, WI). A single lot of human HepaRG cells (Thermo Fisher Scientific, Frederick, MD) was used for the cell culture experiments. 96-well format collagen type I coated plates of human HepaRG cells were prepared using established methods. Briefly, cryopreserved HepaRG cells were thawed, plated at a density of approximately 100,000 cells/well in HepaRG Thaw, Plate, and General Purpose media (HPRG770, Thermo Fisher Scientific), and incubated for 48 hours. 0.5% DMSO was selected as vehicle control to balance the requisite need of DMSO in HepaRG cultures to maintain differentiation (for example, baseline metabolism, proportions of hepatocytes vs. cholangiocytes), while enabling further hepatic receptor pathway activation (for example, PXR and CAR) in response to chemical exposure. 48 hours after plating, the culture medium was replaced with HepaRG Serum-Free Incudtion Media. Cells were exposed to each test chemical in duplicate and maintained in CO2 incubators for another 48 hours. Chemical plates were thawed to room temperature and 200x concentrations of treatment groups were prepared. 8-point conentration-reponse curves were made with the highest exposure at 100 uM, followed by half-log dilutions, all in 0.5% DMSO. Each test plate contained variouse controls, induction positive controls (1mM phenobarbital), cytotoxicity positive controls ([…] aflatoxin B1), vehicle controls (0.5% DMSO), and total lysis controls (0.5% DMSO). Cell morphology images were taken using an Essen IncuCyte FLR automated microscope, with six 96-well plates imaged in about 24 minutes. Images were captured and exported and JPEG files. Spent culture media was transfered to black-well plates for the LDH assay, and remaining media was sorted at -80 C for later use. Cells were treated with RLT buffer and frozen until shipped for gene expression analysis. Total RNA was isolated from the cell suspension in 75 uL of Buffer RLT (Qiagen, Germantown, MD 20874) by Quintiles/Expression Analysis (Durham, NC) using a custom isolation procedure. Total RNA from each plate well was transferred to a preamplification plate. Fluidigm's 96.96 Dynamic ArrayTM (Fluidigm, Amsterdam, the Netherlands) technology was used for gene expression analyses by quantitative reverse transcription polymerase chain reaction (qRT-PCR, performed by Quintiles/Expression Analysis, Durham, NC)89. Standard TaqManTM Assays (Applied Biosystems/ThermoFisher Scientific, Foster City, CA) were used to assess the expression of 93 genes selected based on their selectivity and sensitivity to important hepatic receptors known to be modulated by environmental chemicals; importance in human hepatocyte functionality; and hepatotoxicity. […]

Compound | outcome | AC50
COP(=S)(OC)Oc1ccc(SC)c(C)c1 | inactive | –
CC1(c2ccc(Oc3ccccc3)cc2)OC(=O)N(Nc2ccccc2)C1=O (stereo not given) | – | 12.1 µM (active)
Cc1[nH]c(=O)n(C(C)(C)C)c(=O)c1Cl | inactive | –
O=C(O)COc1ccc(Cl)cc1Cl | inactive | –
CNC(=O)Oc1ccccc1OC(C)C | inactive | –
CCC(C)(C)C(=O)OC1=C(c2ccc(Cl)cc2Cl)C(=O)OC12CCCCC2 | inactive | –
O=C(O)CCCOc1ccc(Cl)cc1Cl | inactive | –
O=C(Nc1ccccc1)Nc1cnns1 | inactive | –
COP(=O)(OC)OC=C(Cl)Cl | inactive | –
O=C(NC(=O)c1c(F)cccc1F)Nc1ccc(OC(F)(F)C(F)OC(F)(F)F)c(Cl)c1 (stereo not given) | inactive | –
CCCN(CCOc1c(Cl)cc(Cl)cc1Cl)C(=O)n1ccnc1 | inactive | –
CC1(C)C(C=C(Cl)Cl)C1C(=O)OC(C#N)c1ccc(F)c(Oc2ccccc2)c1 (stereo not given) | inactive | –
N#CN | inactive | –
CCN(CC)C(=O)SCc1ccc(Cl)cc1 | inactive | –
Clc1ccccc1-c1nnc(-c2ccccc2Cl)nn1 | inactive | –
CNC(=O)/C=C(\C)OP(=O)(OC)OC | inactive | –
C[C@H]1[C@H](c2ccc(Cl)cc2)SC(=O)N1C(=O)NC1CCCCC1 | – | 50 µM (active)
CCC(C)Nc1c([N+](=O)[O-])cc(C(C)(C)C)cc1[N+](=O)[O-] (stereo not given) | inactive | –
CC[C@H](C)[C@H]1O[C@]2(C=C[C@@H]1C)C[C@@H]1C[C@@H](C/C=C(\C)[C@@H](O[C@H]3C[C@H](OC)[C@@H](O[C@H]4C[C@H](OC)[C@@H](O)[C@H](C)O4)[C@H](C)O3)[C@@H](C)/C=C/C=C3\CO[C@@H]4[C@H](O)C(C)=C[C@@H](C(=O)O1)[C@]34O)O2 (tested in a mixture with another compound) | – | 47.7 µM (active)
ClC1C(Cl)C(Cl)C(Cl)C(Cl)C1Cl (stereo not given) | inactive | –

Compound | outcome | AC50
CN1CSC(=S)N(C)C1 | inactive | –
O=C(O)C(F)(F)C(F)(F)C(F)(F)C(F)(F)C(F)(F)C(F)(F)C(F)(F)F | inactive | –
CCC(C)(NC(=O)c1cc(Cl)c(C)c(Cl)c1)C(=O)CCl (stereo not given) | inactive | –
O=S(=O)(O)C(F)(F)C(F)(F)C(F)(F)C(F)(F)C(F)(F)C(F)(F)C(F)(F)C(F)(F)F | inactive | 50 µM (active)
O=S1OCC2C(CO1)C1(Cl)C(Cl)=C(Cl)C2(Cl)C1(Cl)Cl (stereo not given) | inactive | –
Oc1ccc(Cl)cc1Cc1ccccc1 | inactive | –
CNC(=O)Oc1cccc(N=CN(C)C)c1 | inactive | –
CC(C)N(C(=O)COc1nnc(C(F)(F)F)s1)c1ccc(F)cc1 | – | 31.4 µM (active)
OCCOc1ccccc1 | inactive | –
CC(C)(C)C(O)C(Oc1ccc(Cl)cc1)n1cncn1 (stereo not given) | inactive | –
COP(=S)(OC)Oc1ccc([N+](=O)[O-])cc1 | inactive | –
O=[N+]([O-])c1c(Cl)c(Cl)c(Cl)c(Cl)c1Cl | inactive | –
CCc1ccc(C(=O)NN(C(=O)c2cc(C)cc(C)c2)C(C)(C)C)cc1 | inactive | –
CC(C)(C)C(O)/C(=C\c1ccc(Cl)cc1Cl)n1cncn1 (stereo not given) | – | 85.9 µM (active)
CC(C)OC(=O)Nc1cccc(Cl)c1 | inactive | –
CCOCN(C(=O)CCl)c1c(C)cccc1CC | inactive | –
COc1nn(CSP(=S)(OC)OC)c(=O)s1 | inactive | –
CNC(=O)CSP(=S)(OC)OC | inactive | –
N#Cc1c(Cl)c(Cl)c(Cl)c(C#N)c1Cl | inactive | –

Reference: PubChem BioAssay (EPA / NIEHS)
